Counter-ions that a name gives are not always drawn.
tested on: U2932 TK216-resistant clone 3; assay: cell proliferation relative to vehicle (% of vehicle); higher = less growth inhibition; settings: 500 nM; 72 h
Method in brief: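 A targeted inhibitor library of 348 compounds was tested on the ABC-DLBCL line U2932, both parental and two clones made resistant to an ETS-targeting agent by repeated exposure over almost a year. Cells were grown at 37°C and 5% CO2 in medium with 10% FBS, then treated at 500 nM or 50 nM for 72 h. MTT was added for 4 h, stopped with 25% SDS, and absorbance was read on a Cytation 3. Proliferation is reported as percent of proliferating cells relative to vehicle (DMSO).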

SMILES	cell proliferation
CCCCCOC(=O)Nc1nc(=O)n([C@@H]2O[C@H](C)[C@@H](O)[C@H]2O)cc1F [Capecitabine]	108
C[C@H](Nc1ncnc2nc[nH]c12)c1cc2cccc(Cl)c2c(=O)n1-c1ccccc1	94.3
Cc1cc(Nc2cc(N3CCN(C)CC3)nc(/C=C/c3ccccc3)n2)n[nH]1 [ENMD-2076 L-(+)-Tartaric acid]	57.2
Cn1cc(CNCC2CCN(c3ncc(C(=O)NO)cn3)CC2)c2ccccc21	10.2
Cc1ccc(C(=O)N(CCCN)[C@@H](c2nc3cc(Cl)ccc3c(=O)n2Cc2ccccc2)C(C)C)cc1	5.07
NCC(=O)Nc1ccc(-n2nc(C(F)(F)F)cc2-c2ccc3c(ccc4ccccc43)c2)cc1	72.8
CC[C@@]1(O)C(=O)OCc2c1cc1n(c2=O)Cc2cc3c(CN(C)C)c(O)ccc3nc2-1 [Topotecan HCl]	5.92
COc1ccc(S(=O)(=O)N(CCO)c2ccccc2CN(C)C/C=C/c2ccc(Cl)cc2)cc1 [KN-93 Phosphate]	90.1
CC[C@@H]1C(=O)N(C)c2cnc(Nc3ccc(C(=O)NC4CCN(C)CC4)cc3OC)nc2N1C1CCCC1	23.3
CC(C)(C)c1nc(-c2cccc(NS(=O)(=O)c3c(F)cccc3F)c2F)c(-c2ccnc(N)n2)s1	110
CC(C)CCN1c2nc(Nc3cc(F)c(O)c(F)c3)ncc2N(C)C(=O)C1C (centres undefined)	91.3
CN1C(=O)C(Cc2c[nH]c3ccccc23)NC1=S (centres undefined) [Necrostatin-1]	102
CN(CCOc1ccc(CC2SC(=O)NC2=O)cc1)c1ccccn1 (centres undefined) [Rosiglitazone]	104
CC(C)C[C@H](NC(=O)[C@H](CCc1ccccc1)NC(=O)CN1CCOCC1)C(=O)N[C@@H](Cc1ccccc1)C(=O)N[C@@H](CC(C)C)C(=O)[C@@]1(C)CO1 [Carfilzomib (PR-171)]	-4.17
Cn1cc(-c2ccc3c(c2)CCN3C(=O)Cc2cccc(C(F)(F)F)c2)c2c(N)ncnc21	121
Cc1cc(C(C)Nc2ccccc2)c2nc(N3CCOCC3)cc(=O)n2c1 (centres undefined)	98.3
Oc1nc(-c2ccc(C(F)(F)F)cc2)nc2c1CSCC2	95.1
Cn1cnc([N+](=O)[O-])c1Sc1ncnc2[nH]cnc12 [Azathioprine]	103
Cn1cncc1[C@@](N)(c1ccc(Cl)cc1)c1ccc2c(c1)c(-c1cccc(Cl)c1)cc(=O)n2C [Tipifarnib]	74.9
CO[C@@H](C(=O)N1Cc2[nH]nc(NC(=O)c3ccc(N4CCN(C)CC4)cc3)c2C1)c1ccccc1	71.7

SMILES	cell proliferation
CC(C)(C)c1cc(NC(=O)Nc2ccc(-c3cn4c(n3)sc3cc(OCCN5CCOCC5)ccc34)cc2)no1 [Quizartinib (AC220)]	90.2
O=C(NCCCNc1nc(Nc2cccc(NC(=O)N3CCCC3)c2)ncc1I)c1cccs1	95.7
N#C/C(=C(/N)Sc1ccc(N)cc1)c1ccccc1C(F)(F)F	92.8
Oc1ccc(-c2nc(-c3ccc(F)cc3)c(-c3ccncc3)[nH]2)cc1	98.7
COc1ccc(F)c(F)c1C(=O)c1cnc(NC2CCN(S(C)(=O)=O)CC2)nc1N	66.7
Cc1nc(-c2ccc(OCC(C)C)c(C#N)c2)sc1C(=O)O [Febuxostat]	104
COc1cccc(-c2cc(F)ccc2C2Cc3nc(N)nc(C)c3C(=O)N2)n1 (centres undefined)	18.7
CC(C)C(=O)Nc1ccc([N+](=O)[O-])c(C(F)(F)F)c1 [Flutamide]	98.3
CN(C)CCOc1ccc(-c2nc(-c3ccncc3)c(-c3ccc4c(c3)CC/C4=N\O)[nH]2)cc1	97.4
Nc1nc(F)nc2c1ncn2[C@@H]1O[C@H](COP(=O)(O)O)[C@@H](O)[C@@H]1O [Fludarabine Phosphate]	104
COc1ccc(C2=N[C@@H](c3ccc(Cl)cc3)[C@@H](c3ccc(Cl)cc3)N2C(=O)N2CCNC(=O)C2)c(OC(C)C)c1 [Nutlin-3a]	99.2
CCS(=O)(=O)N1CC(CC#N)(n2cc(-c3ncnc4[nH]ccc34)cn2)C1	104
CCc1nc(-c2cccc(C)c2)c(-c2ccnc(NC(=O)c3ccccc3)c2)s1	103
CNCc1ccc(-c2[nH]c3cc(F)cc4c3c2CCNC4=O)cc1	108
CCCCOc1c(C(=O)c2c(F)cc(C)cc2F)c[nH]c2nncc1-2	58.9
CC[C@H](NC(=O)[C@H](C)NC)C(=O)N1C[C@@H](O)C[C@H]1Cc1c(-c2[nH]c3cc(F)ccc3c2C[C@@H]2C[C@H](O)CN2C(=O)[C@H](CC)NC(=O)[C@H](C)NC)[nH]c2cc(F)ccc12 [Birinapant]	90.9
O=C(/C=C/c1ccc(CN(CCO)CCc2c[nH]c3ccccc23)cc1)NO [LAQ824 (Dacinostat)]	12.4
COc1ccc(-n2c(SCCCN3C(=O)c4cccc5cccc(c45)C3=O)nnc2-c2ccncc2)cc1	99.4
CO[C@H]1C[C@@H]2CC[C@@H](C)[C@@](O)(O2)C(=O)C(=O)N2CCCC[C@H]2C(=O)O[C@H]([C@H](C)C[C@@H]2CC[C@@H](O)[C@H](OC)C2)CC(=O)[C@H](C)/C=C(\C)[C@@H](O)[C@@H](OC)C(=O)[C@H](C)C[C@H](C)/C=C/C=C/C=C/1C [Rapamycin (Sirolimus)]	59.4

— the supplement of paper PMC13172266
